Results as given in PubChem BioAssay (NCATS).
Records with an inconclusive call do not appear. Active and inactive are the calls of the source. Unless noted, calls follow the shape of the dose curve; as a rule, active = well fitted curve in the direction sought with a large enough effect; inconclusive = small, poorly fitted or top-dose-only effect, or another doubt; inactive = no such curve, though single readings can be large; an effect the other way counts as inactive or inconclusive.

Assays:
[1] = qHTS for Inhibitors of Plasmodium falciparum (DD2) proliferation (AID 504314);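 also: parasite DNA measured by SYBR Green fluorescence after red cell lysis; plate controls were DMSO vehicle for no effect and artemisinin wells for full effect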
Method in brief: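 SYBR Green DNA-fluorescence growth assay: infected RBCs at 0.3% parasitemia, 2.5% hematocrit, 72 h compound exposure, 37C, 5% CO2; overnight lysis with dye at RT; normalized to 0.29 uM artemisinin and vehicle.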

[2] = qHTS for Inhibitors of Plasmodium falciparum (GB4) proliferation (AID 504315);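 also: 0% = DMSO vehicle and -100% = 0.29 µM artemisinin control; nearly all actives have a fitted effect of over 50% in size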
Method in brief: (§1)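 Parasite growth measured as SYBR Green DNA fluorescence (ex 485, em 535 nm) after overnight lysis following 72 h culture at 37 °C, 0.3% parasitemia, 2.5% hematocrit. Values normalized against DMSO and 0.29 uM artemisinin controls, with plate-stack correction.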

[3] = qHTS for Inhibitors of Plasmodium falciparum (HB3) proliferation (AID 504318);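 also: 0% = DMSO vehicle and -100% = artemisinin control; nearly all actives have a fitted effect of over 60% in size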
Method in brief: as §1

[4] = qHTS for Inhibitors of Plasmodium falciparum (CP250) proliferation (AID 504320);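 also: plate controls were DMSO vehicle for no effect and 0.29 µM artemisinin control for full effect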
Method in brief: as §1

[5] = molecular target: Atrial natriuretic peptide receptor 1 (Homo sapiens) (UniProt P16066); test: Natriuretic polypeptide receptor (hNpr1) antagonism - Pilot CMLD screen (AID 1347052; calls by dose curve;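 also: HEK293 cells with hNpr1 stimulated by hNppA peptide at 0.1 nM; cGMP level read as GloSensor luciferase luminescence after agonist stimulation; series mostly up to about 9.2 µM; % is scaled to controls: 0 for no effect and ±100 for the full control effect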)
Atrial natriuretic peptide receptor 1 (Homo sapiens), sequence (P16066 whole entry, looked up): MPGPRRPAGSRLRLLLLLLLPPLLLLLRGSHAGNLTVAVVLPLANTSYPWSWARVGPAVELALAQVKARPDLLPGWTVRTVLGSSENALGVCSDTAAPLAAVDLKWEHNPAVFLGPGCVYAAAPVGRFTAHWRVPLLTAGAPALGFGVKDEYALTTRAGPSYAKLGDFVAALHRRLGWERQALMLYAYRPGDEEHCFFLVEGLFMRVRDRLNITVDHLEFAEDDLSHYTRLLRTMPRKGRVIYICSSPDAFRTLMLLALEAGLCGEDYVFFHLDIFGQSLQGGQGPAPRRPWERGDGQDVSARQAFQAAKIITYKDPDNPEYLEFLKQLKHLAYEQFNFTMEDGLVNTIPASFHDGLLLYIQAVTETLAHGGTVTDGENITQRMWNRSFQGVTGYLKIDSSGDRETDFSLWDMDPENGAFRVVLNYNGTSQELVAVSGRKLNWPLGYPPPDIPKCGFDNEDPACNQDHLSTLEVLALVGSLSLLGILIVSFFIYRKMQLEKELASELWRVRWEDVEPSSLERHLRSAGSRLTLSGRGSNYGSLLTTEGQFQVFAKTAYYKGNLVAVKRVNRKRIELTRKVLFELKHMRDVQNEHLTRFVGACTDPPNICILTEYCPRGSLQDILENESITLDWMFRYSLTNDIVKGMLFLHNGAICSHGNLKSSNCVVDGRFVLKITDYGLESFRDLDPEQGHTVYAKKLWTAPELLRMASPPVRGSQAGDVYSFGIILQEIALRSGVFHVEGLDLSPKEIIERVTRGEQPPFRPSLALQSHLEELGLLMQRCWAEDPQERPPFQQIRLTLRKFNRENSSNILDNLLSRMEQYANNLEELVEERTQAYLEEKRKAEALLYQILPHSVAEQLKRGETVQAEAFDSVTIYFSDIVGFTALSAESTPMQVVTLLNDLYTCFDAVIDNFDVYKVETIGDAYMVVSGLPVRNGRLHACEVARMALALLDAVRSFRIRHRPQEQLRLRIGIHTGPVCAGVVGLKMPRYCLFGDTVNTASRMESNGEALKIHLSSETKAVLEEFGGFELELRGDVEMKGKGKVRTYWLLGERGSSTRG

COc1cc2c(cc1OC)CSC1C(=O)N(C)C(SC2)C(=O)N1C
inactive: Potency [1] | Potency [2] | Potency [3] | Potency [4] | Potency [5]

COC(=O)C1=C(C)N(Cc2ccccc2)C(=O)NC1c1ccccc1 (stereo not given)
inactive: Potency [1] | Potency [2] | Potency [3] | Potency [4] | Potency [5]

COc1ccc2c(c1)O[C@@H](c1cccc(C(F)(F)F)c1)[C@H](OC(=O)Nc1ccc(OC(F)F)cc1)C2=O
inactive: Potency [1] | Potency [2] | Potency [3] | Potency [4] | Potency [5]

CC#CCN1C(=O)NC(c2ccccc2)C(C#N)=C1C (stereo not given)
inactive: Potency [1] | Potency [2] | Potency [3] | Potency [4] | Potency [5]

CC1(OC(=O)C2CCCC2)C(=O)C=C2C=C(C3CC3)OC=C2C1=O (stereo not given)
inactive: Potency [1] | Potency [2] | Potency [3] | Potency [4] | Potency [5]

COCC=CC1=CC2=CC(=O)C(C)(OC(=O)c3cnc4ccccc4n3)C(=O)C2=CN1CC(C)C (stereo not given)
inactive: Potency [1] | Potency [2] | Potency [3] | Potency [4] | Potency [5]

COc1ccc([C@]23Cc4cc(C#N)ccc4[C@H](O2)C2=C(CC4(CCCCC4)OC2=O)O3)cc1
inactive: Potency [1] | Potency [2] | Potency [3] | Potency [4] | Potency [5]

COC[C@@H](OC(C)=O)[C@H]1OCc2ccccc2[C@@H]1C=Cc1ccccc1
inactive: Potency [1] | Potency [2] | Potency [3] | Potency [4] | Potency [5]

CCN1C(=O)[C@@H]2[C@H]3[C@H](O)[C@H](O)CC(=NNC(=O)OCc4ccccc4)[C@@H]3CC[C@H]2C1=O
inactive: Potency [1] | Potency [2] | Potency [3] | Potency [4] | Potency [5]

CC=CCCN1C=C(C(=O)OCC)C(c2ccccc2)NC1=O (stereo not given)
inactive: Potency [1] | Potency [2] | Potency [3] | Potency [4] | Potency [5]

CC(C)=CCCC(C)=CCON=C1C[C@@H](O)[C@@H](O)[C@@H]2[C@H]3C(=O)N(c4ccc(F)cc4F)C(=O)[C@@H]3CC[C@H]12
inactive: Potency [1] | Potency [2] | Potency [3] | Potency [4] | Potency [5]

COC(=O)C[C@H]1c2ccccc2[C@@H]2C(=C[C@@H](C)[C@H]3C(=O)N(c4ccccc4)C(=O)[C@H]32)N1C(=O)OC
inactive: Potency [1] | Potency [2] | Potency [3] | Potency [4] | Potency [5]

COc1cc(O)c(C(=O)C=Cc2ccccc2)c(O)c1
inactive: Potency [1] | Potency [2] | Potency [3] | Potency [4] | Potency [5]

CC(CCN1CCc2nc(-c3ccccc3)c(-c3ccccc3)cc2C1)=NOC[C@@H](O)COCc1ccco1
inactive: Potency [1] | Potency [2] | Potency [3] | Potency [4] | Potency [5]

CCCCC1=CC2=C(c3ccco3)C(=O)C(C)(OC(=O)c3ccc(OC)cc3)C(=O)C2=CN1CC1CC1 (stereo not given)
inactive: Potency [1] | Potency [2] | Potency [3] | Potency [4] | Potency [5]

CCOC(=O)C(C)=NNC(C)=O
inactive: Potency [1] | Potency [2] | Potency [3] | Potency [4] | Potency [5]

CC1(OC(=O)c2cnc3ccccc3n2)C(=O)C=C2C=C(c3ccc(C#N)cc3)OC=C2C1=O (stereo not given)
inactive: Potency [1] | Potency [2] | Potency [3] | Potency [4] | Potency [5]

CCCNC(=O)OC[C@H]1O[C@H](CCON=C2[C@H]3CCn4c(=O)n(-c5ccccc5)c(=O)n4[C@@H]3[C@H](O)[C@@H]3O[C@H]23)C=C[C@H]1Oc1ccc(OC)cc1
inactive: Potency [1] | Potency [2] | Potency [3] | Potency [4] | Potency [5]

C[C@@H]1CC[C@H]2C(=O)N3[C@@H](CC[C@@H](C)[C@@H]3c3ccc(-c4ccco4)cc3)C(=O)N2[C@@H]1c1ccc(-c2ccco2)cc1
inactive: Potency [1] | Potency [2] | Potency [3] | Potency [4] | Potency [5]

COC(=O)N1[C@H]2CC[C@@]3(C)C=C(C)O[C@]1(C)C3c1ccccc12
inactive: Potency [1] | Potency [2] | Potency [3] | Potency [4] | Potency [5]

COC(=O)C[C@H]1c2ccccc2C2=C(C[C@@H](C)[C@H]3C(=O)NC(=O)[C@@H]23)N1C(=O)OC
inactive: Potency [1] | Potency [2] | Potency [3] | Potency [4] | Potency [5]

CC#CCC1(C(=O)OC)C(=O)NC[C@H]1c1ccccc1 (stereo not given in full)
inactive: Potency [1] | Potency [2] | Potency [3] | Potency [4] | Potency [5]

CCOC(=O)CN1C(=O)N[C@@H](c2cccc(C(F)(F)F)c2)[C@H](C(C)=O)[C@H]1C
inactive: Potency [1] | Potency [2] | Potency [3] | Potency [4] | Potency [5]

CC1(OC(=O)c2ccc(Cl)nc2)C(=O)Cc2cc(-c3ccsc3)ncc2C1=O (stereo not given)
inactive: activity, negative = inhibition [1] -1.5% [at 1.12 µM] | Potency [2] | Potency [3] | Potency [4] | Potency [5]

COCCN1C(=O)NC(c2ccc(Br)cc2)C(C(C)=O)=C1C (stereo not given)
inactive: Potency [1] | Potency [2] | Potency [3] | Potency [4] | Potency [5]
